Where “and” joins values, the source holds several entries; their conditions need not be identical. Identical values can stand only once. Inconclusive results are not listed. Entries that show only a call come without a potency. The source holds several records for some structures; these can differ, active in one and inactive in another. Calls of active or inactive are those of the source. Unless noted, calls follow the shape of the full dose curve.

Consider 38 compounds from PubChem BioAssay (Tox21).
Potency is read from the fitted curve at half-maximal effect.

One assay in a line: qHTS assay to identify small molecule antagonists of the sonic hedgehog signaling (Shh) pathway - cell viability counter screen (AID 1259367; active = well fitted cell-killing curve with a large enough effect in the repeat runs; also: nearly all actives have a fitted effect of over 55% in size). Conditions: NIH/3T3 Gli1-Luc viability, CellTiter-Fluor, 24 h; series mostly up to 92.4 µM. In outline:
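Tox21 library chemicals were tested on a Gli1-Luc NIH/3T3 clone (2,000 cells/well) stimulated by conditioned medium; viability was quantified as fluorescence from CellTiter-Fluor reagent added at 23 hr.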
On the technique in general: In qHTS, concentration-response curves come from the screen itself.
As for `Brc1ccc(Br)cc1`, the Potency entry was “inactive”.

On to `COc1ccc(CO)cc1`, for which the Potency result was “inactive”.

For `NC(=O)CN1CCCC1=O`, the Potency result was “inactive”.

For `CC(C)(c1ccccc1)c1ccc(O)c(C(C)(C)c2ccccc2)c1`, the Potency was 60.6 µM (active) and 43.3 µM (active).

As to `NN=C(N)N`, the Potency entry was “inactive”.

Turning to `CCOP(=O)(OCC)OCC`, the Potency result is “inactive”.

Consider `CCNCC`, for which the Potency entry was “inactive”.

For the compound `CC(O)CN(CC(C)O)CC(C)O` (stereo unspecified), the Potency entry was “inactive”.

As for `CCNc1nc(Cl)nc(NC(C)(C)C#N)n1`, the Potency entry is “inactive”.

Take `Cn1c(-c2ccccc2)cc(-c2ccccc2)[n+]1C`: the Potency result is “inactive”.

Turning to `O=C1C(Cl)=C(Cl)C(=O)c2ccccc21`, the Potency was 4.87 µM (active).

In the case of `Cc1cc(Cl)ccc1N=CN(C)C`, the Potency result is “inactive”.

Regarding `Cl`, the Potency entry was “inactive”.

Consider `Clc1cccc(Cl)c1`, for which the Potency result is “inactive”.

Regarding `CCCCCCCCCC(CC)c1ccc(S(=O)(=O)O)cc1` (stereo unspecified), the Potency entry was “inactive”.

For the compound `Nc1ccc([N+](=O)[O-])cc1N`, the Potency was 12.2 µM (active) and 19.3 µM (active).

With `CC(C)(O)C#N`, the Potency result is “inactive”.

For `ClCC(Cl)CCl`, the Potency result is “inactive”.

Take `O=[N+]([O-])c1ccc(Nc2ccccc2)cc1`: the Potency was 48.9 µM (active).

Consider `O=P(OCCCl)(OCCCl)OCCCl`, for which the Potency entry is “inactive”.

`O=S(=O)(O)C(F)(F)C(F)(F)C(F)(F)C(F)(F)C(F)(F)C(F)(F)C(F)(F)C(F)(F)F`: the Potency result is “inactive”.

Turning to `COP(=O)(NC(C)=O)SC` (stereo unspecified), the Potency was 68.7 µM (active) and inactive.

Regarding `CS(=O)(=O)NC(=O)c1cc(Oc2ccc(C(F)(F)F)cc2Cl)ccc1[N+](=O)[O-]`, the Potency entry was “inactive”.

With `[CH3][Sn]([Cl])([Cl])[Cl]`, the Potency result was “inactive”.

As to `c1ccc(C2CO2)cc1` (stereo unspecified), the Potency result was “inactive”.

Consider `O=C1Nc2ccc(Cl)cc2C(c2ccccc2)=NC1O` (stereo unspecified), for which the Potency entry is “inactive”.

In the case of `[Cl-].[Cl-].[Cl-].[Fe+3]`, the Potency result is “inactive”.

For `CCOP(=O)(O)OCC` (tested in a mixture with another compound), the Potency result is “inactive and 42.9 µM (active)”.

`ClC(Cl)(Cl)Br`: the Potency entry is “inactive”.

Consider `CN(C)c1ccccc1`, for which the Potency result is “inactive”.

As to `CCC[CH2][Sn]([Cl])([Cl])[CH2]CCC`, the Potency was 552 nM (active) and 770 nM (active).

In the case of `OC(c1ccc(Cl)cc1)(c1cncnc1)c1ccccc1Cl` (stereo unspecified), the Potency result is “inactive”.

As to `N#CCCCCC#N`, the Potency result is “inactive”.

As for `CC1CC(=O)O1` (stereo unspecified), the Potency entry was “inactive”.

As for `CCCCSP(=O)(SCCCC)SCCCC`, the Potency entry is “inactive”.

Consider `N#Cc1c(Cl)c(Cl)c(Cl)c(C#N)c1Cl`, for which the Potency is 2.39 µM (active) and 6.86 µM (active).

In the case of `Nc1ncn[nH]1`, the Potency entry is “inactive”.

As to `N#CC(c1ccccc1)c1ccccc1`, the Potency result was “inactive”.

A short description of a further assay: qHTS assay to identify small molecule agonists of the sonic hedgehog signaling (Shh) pathway (AID 1259368). Also: nearly all actives have a fitted effect of over 15% in size. Conditions: NIH/3T3 Gli1-Luc reporter, luciferase, 24 h; series mostly up to 92.4 µM. In outline: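 Quantitative high-throughput format using a Gli1-driven firefly luciferase reporter line derived from NIH/3T3 cells. After a 24 hr compound treatment at 37 C and 5% CO2, luminescence reported Gli1 response element activity.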
As to `Brc1ccc(Br)cc1`, the Potency result was “inactive”.

As for `COc1ccc(CO)cc1`, the Potency result was “inactive”.

On to `NC(=O)CN1CCCC1=O`, for which the Potency result is “inactive”.

For the compound `CC(C)(c1ccccc1)c1ccc(O)c(C(C)(C)c2ccccc2)c1`, the Potency entry was “inactive”.

As for `NN=C(N)N`, the Potency result is “inactive”.

Turning to `CCOP(=O)(OCC)OCC`, the Potency result is “inactive”.

With `CCNCC`, the Potency result is “inactive”.

Regarding `CC(O)CN(CC(C)O)CC(C)O` (stereo unspecified), the Potency entry was “inactive”.

Take `CCNc1nc(Cl)nc(NC(C)(C)C#N)n1`: the Potency entry was “inactive”.

Turning to `Cn1c(-c2ccccc2)cc(-c2ccccc2)[n+]1C`, the Potency result was “inactive”.

On to `O=C1C(Cl)=C(Cl)C(=O)c2ccccc21`, for which the Potency entry is “inactive”.

With `Cc1cc(Cl)ccc1N=CN(C)C`, the Potency entry is “inactive”.

As for `Cl`, the Potency result was “inactive”.

With `Clc1cccc(Cl)c1`, the Potency entry was “inactive”.

Regarding `CCCCCCCCCC(CC)c1ccc(S(=O)(=O)O)cc1` (stereo unspecified), the Potency entry was “inactive”.

`Nc1ccc([N+](=O)[O-])cc1N`: the Potency entry is “inactive”.

For the compound `CC(C)(O)C#N`, the Potency entry was “inactive”.

Take `ClCC(Cl)CCl`: the Potency result was “inactive”.

For the compound `O=[N+]([O-])c1ccc(Nc2ccccc2)cc1`, the Potency entry is “inactive”.

`O=P(OCCCl)(OCCCl)OCCCl`: the Potency result is “inactive”.

For `O=S(=O)(O)C(F)(F)C(F)(F)C(F)(F)C(F)(F)C(F)(F)C(F)(F)C(F)(F)C(F)(F)F`, the Potency result was “inactive”.

For `COP(=O)(NC(C)=O)SC` (stereo unspecified), the Potency entry was “inactive”.

For the compound `CS(=O)(=O)NC(=O)c1cc(Oc2ccc(C(F)(F)F)cc2Cl)ccc1[N+](=O)[O-]`, the Potency result was “inactive”.

As for `[CH3][Sn]([Cl])([Cl])[Cl]`, the Potency result is “inactive”.

For `c1ccc(C2CO2)cc1` (stereo unspecified), the Potency result was “inactive”.

For `O=C1Nc2ccc(Cl)cc2C(c2ccccc2)=NC1O` (stereo unspecified), the Potency result was “inactive”.

With `[Cl-].[Cl-].[Cl-].[Fe+3]`, the Potency result was “inactive”.

As to `CCOP(=O)(O)OCC` (tested in a mixture with another compound), the Potency entry is “inactive”.

Consider `ClC(Cl)(Cl)Br`, for which the Potency entry was “inactive”.

On to `CN(C)c1ccccc1`, for which the Potency entry is “inactive”.

For `CCC[CH2][Sn]([Cl])([Cl])[CH2]CCC`, the Potency entry was “inactive”.

Regarding `OC(c1ccc(Cl)cc1)(c1cncnc1)c1ccccc1Cl` (stereo unspecified), the Potency entry was “inactive”.

Take `N#CCCCCC#N`: the Potency result is “inactive”.

Consider `CC1CC(=O)O1` (stereo unspecified), for which the Potency result is “inactive”.

On to `CCCCSP(=O)(SCCCC)SCCCC`, for which the Potency result was “inactive”.

Turning to `N#Cc1c(Cl)c(Cl)c(Cl)c(C#N)c1Cl`, the Potency is 673 nM (active) and 969 nM (active).

With `Nc1ncn[nH]1`, the Potency entry was “inactive”.

As to `N#CC(c1ccccc1)c1ccccc1`, the Potency entry is “inactive”.
